Experimental data: paper PMC4336329 (PLoS ONE, 2015)
Hit rate of the full screen: of about 310,000 compounds, about 14,000 (4.5%) showed an effect of 50% or more. The effect is printed as a negative number. The list comes from a sample in which strong results are over-represented; it also holds similar structures and randomly drawn compounds.

Molecular target: human ether-à-go-go-related gene (hERG) potassium channel (human, UniProt Q12809)
Assay: primary screen, population patch clamp on CHO cells stably expressing hERG; higher = less effect of the substance
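Note: peak tail current of the secondary pulse compared with the same well before compound.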

human ether-à-go-go-related gene (hERG) potassium channel, sequence (Q12809 whole entry, looked up): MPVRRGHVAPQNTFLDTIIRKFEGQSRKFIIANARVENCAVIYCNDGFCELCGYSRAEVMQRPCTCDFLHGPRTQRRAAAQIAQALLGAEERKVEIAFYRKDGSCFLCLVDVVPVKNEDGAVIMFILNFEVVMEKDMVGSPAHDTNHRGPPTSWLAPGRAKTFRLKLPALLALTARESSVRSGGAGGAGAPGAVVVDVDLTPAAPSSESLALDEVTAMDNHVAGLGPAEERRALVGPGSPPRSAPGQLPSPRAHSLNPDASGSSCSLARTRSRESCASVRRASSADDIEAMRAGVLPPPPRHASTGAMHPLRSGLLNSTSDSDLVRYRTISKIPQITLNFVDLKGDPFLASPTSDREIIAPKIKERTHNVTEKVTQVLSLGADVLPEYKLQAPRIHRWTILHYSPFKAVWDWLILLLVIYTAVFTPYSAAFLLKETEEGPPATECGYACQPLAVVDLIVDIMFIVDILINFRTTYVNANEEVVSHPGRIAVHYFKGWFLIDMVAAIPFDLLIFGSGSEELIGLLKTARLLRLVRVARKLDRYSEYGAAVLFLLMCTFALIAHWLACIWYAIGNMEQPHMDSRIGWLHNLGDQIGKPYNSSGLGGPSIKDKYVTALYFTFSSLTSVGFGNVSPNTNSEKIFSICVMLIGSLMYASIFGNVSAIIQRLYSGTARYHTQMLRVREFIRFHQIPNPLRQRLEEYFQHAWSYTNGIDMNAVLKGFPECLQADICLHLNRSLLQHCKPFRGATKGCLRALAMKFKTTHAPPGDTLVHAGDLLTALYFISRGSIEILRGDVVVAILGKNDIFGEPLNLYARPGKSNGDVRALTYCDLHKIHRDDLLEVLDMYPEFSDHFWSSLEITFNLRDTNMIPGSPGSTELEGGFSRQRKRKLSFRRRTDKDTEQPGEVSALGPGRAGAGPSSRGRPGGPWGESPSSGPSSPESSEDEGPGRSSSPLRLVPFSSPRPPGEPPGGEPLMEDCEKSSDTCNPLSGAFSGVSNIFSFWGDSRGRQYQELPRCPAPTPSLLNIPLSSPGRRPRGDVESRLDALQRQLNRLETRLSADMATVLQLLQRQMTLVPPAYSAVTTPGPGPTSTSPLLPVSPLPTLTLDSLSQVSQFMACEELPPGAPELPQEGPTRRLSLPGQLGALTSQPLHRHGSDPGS

Structure (SMILES) | hERG current change (%, negative = inhibition) at 10uM [%]
COc1ccc(N/C=C/C(=O)c2cc(OC)c(OC)c(OC)c2)cc1 | -8.76
COc1ccc(/C=C(\NC(=O)c2ccc(C)cc2)C(=O)NCCCn2ccnc2)cc1OC | 8.48
Cc1cccc(C)c1NC(=O)COC(=O)c1ccccc1O | 1.57
COc1cc(CN2CCC(n3nccc3NC(=O)c3ccc4c(c3)OCO4)CC2)ccc1O | -6.7
O=C(Nc1ccc2c(c1)OCCO2)C1CCCN(S(=O)(=O)c2cccc3nsnc23)C1 (stereo not drawn) | 4.93
Cc1cc(OCc2cc(C(=O)N3CCC(Oc4cccnc4)CC3)no2)cc(C)c1Cl | 9.06
COCCn1c(SCC(=O)N2CCCCC2)nc2ccccc2c1=O | -49.3
COc1ccccc1C(=O)NNC(=O)C1CC=CCC1 (stereo not drawn) | 18.7
Br.CCCCCCCCCn1ccc(=N)cc1 | -66
Nc1c(C(=O)c2ccc(Cl)cc2)sc2c1c(=O)[nH]c(=O)n2-c1ccccc1 | -24.2
CC(=O)c1cccc(CN2CCC(n3nccc3NC(=O)c3ccc4c(c3)OCO4)CC2)c1 | -7.62
Cc1cccc(NC(=O)C2CCCN(c3ncnc4c3nc3n4CCCCC3)C2)n1 (stereo not drawn) | -54.2
CN(C)C1(CNC(=O)C2CCN(S(=O)(=O)c3c(Cl)cccc3Cl)CC2)CCCCC1 | -67.5
CC(C)CCn1nnnc1C(c1ccc(F)cc1)N1CCC(C(N)=O)CC1 (stereo not drawn) | -21.4
CC(=O)Nc1cccc(NC(C)=O)n1 | 19.6
CN(C1CCCC1)C1CCN(C(=O)CNC(=O)/C=C/c2cccc(C(F)(F)F)c2)CC1 | -62.6
C=CCc1cccc2cc(C(=O)NC)c(=O)oc12 | -5.8
O=[N+]([O-])c1ccc(-n2nncc2-c2ccccc2)cc1 | -29.4
O=C(Cn1nnc(-c2ccccc2Cl)n1)N1CCN(S(=O)(=O)c2ccc(Cl)cc2)CC1 | -18

Structure (SMILES) | hERG current change (%, negative = inhibition) at 10uM [%]
CCC(CC)C(=O)N1CCN(Cc2nc3ccccc3c(=O)[nH]2)CC1 | -11.3
O=C1CC2C(=O)NCCN2C(=NC(=O)c2ccc(Cl)cc2)N1 (stereo not drawn) | -15.7
CC(=O)Nc1ccc(S(=O)(=O)N2CCN=C2SCc2ccc(C)cc2)cc1 | -12
CCCCC(NC(=O)c1cccc(Br)c1)C(=O)O (stereo not drawn) | 9.42
Cc1cc(Nc2ccccc2)c2c([N+](=O)[O-])cc(C)c(C)c2n1 | -9.29
N#Cc1cc2c(nc1SCC(=O)Nc1cc(Cl)ccc1Cl)C1CCN2CC1 | -51.7
CS(=O)(=O)c1ccccc1C(=O)NCCC(c1ccccc1)c1ccccc1 | -51.9
Cl.Oc1ccccc1Nc1nc(NCC2CCCO2)c2ccccc2n1 (stereo not drawn) | -67.5
Fc1ccc(/C=C/c2nnc(-c3cccs3)o2)cc1 | 16.7
O=[N+]([O-])c1ccccc1/C=C/CN1CCCCC1CO (stereo not drawn) | 5.49
CCOC(=O)c1cnc2ccc(OCC)cc2c1NCc1ccccc1 | -40.3
Nc1c2c(nc3ccccc13)CCN(Cc1ccccc1)C2 | -56.1
Oc1ccc(-c2csc(-c3c[nH]c4ccccc34)n2)c(O)c1 | 5.01
O=C(c1cc(=O)c2ccccc2o1)N1CCN(c2ccccc2F)CC1 | -15.3
COc1cc2ccccc2cc1C(=O)Nc1cccnc1 | -9.84
CCCc1cc(C(=O)N2CCCC(N3CCN(c4ccc(F)cc4)CC3)C2)no1 (stereo not drawn) | -73
Cc1cccc(C(=O)NCC(=O)N2CCN(S(=O)(=O)c3ccccc3)CC2)c1 | -10.8
O=C(CN(C(=O)CNC(=O)c1ccco1)c1ccc(Cl)c(Cl)c1)NC1CCCCC1 | -27.2
CCc1nn(CCCC(=O)NCc2cc(Br)ccc2OC)c(=O)c2cc3occc3n12 | -2.73

Structure (SMILES) | hERG current change (%, negative = inhibition) at 10uM [%]
CCOCc1c(C(=O)NCc2ccccc2CN2CCCC2)oc2ccccc12 | -72
CCN(CC)CCn1c(=N)n(CC(O)COc2cccc(C)c2)c2ccccc21.Cl (stereo not drawn) | -65.2
CC(C)N1CCC(N2CCN(CC#Cc3ccccc3)CC2CCO)CC1 (stereo not drawn) | 0.615
O=c1cc(CN2CCN(c3cccc(Cl)c3)CC2)c2cc3c(cc2o1)CCCC3 | 15.8
COc1ccccc1NC(=O)/C(=C/c1ccncc1)NC(=O)c1ccccc1 | -10.6
Cc1ccc2cc3cc(C(=O)N4CC(C)CC(C)C4)oc3nc2c1 (stereo not drawn) | 1.38
CN(C)CCn1c(C(=O)O)cc2ccccc21.Cl | 14.6
Cc1ccnc(NC2CCCCC2)c1 | 20.4
C#CC[N+]1(CC#Cc2ccccc2)CCCCC1.[I-] | 2.16
O=C(CCNC(=O)C1CCN(S(=O)(=O)c2ccc(F)cc2)CC1)NCc1ccccc1 | 2.4
O=C(O)CC(Sc1n[nH]c(=S)s1)C(=O)O (stereo not drawn) | 18.2
CCC(=O)c1ccccc1OCCCN1C(=O)NC(C)(C)C1=O | 0.00578
Cc1ccc(-c2nnc(N3CCN(C(=O)CN4C(=O)c5ccccc5C4=O)CC3)c3ccccc23)cc1 | 6.37
COc1ccc2nc(NC(=O)c3cc(S(=O)(=O)N4CCOCC4)ccc3C)sc2c1 | 1.72
CC1(C)Oc2ccc3ccc(=O)oc3c2C(/C=N/O)C1=O (stereo not drawn) | 3.87
Cn1cc(/C(Cc2ccccc2)=N\O)c2ccccc21 | 4.78
O=C(NCSc1ccnc(SCNC(=O)c2ccccc2)n1)c1ccccc1 | -28
O=C(C1=C[C@H](c2csc3ccccc23)C[C@H](OCc2ccc(CO)cc2)O1)N1CCOCC1 | -59.2
CCN(C(=O)c1cc2c(=O)[nH]c3ccc(C)cc3c2s1)c1cccc(C)c1 | -0.235
